The list is not random: actives were taken first. Their share in the collection is about 1%.
RECQ1 inh-1: blocks DNA unwinding by human RECQ1; Potency, µM (top dose mostly 57.3 µM), hits mostly inhibitors; RECQ1 DNA unwinding, red fluorescence kinetic read; P46063; 0.54% of 240,000 active; further: nearly all actives have a fitted effect of over 30% in size
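RECQ1T1 50 nM; forked duplex (20 bp + 30-nt ss tails) 200 nM, ATP 2 mM final; pH 8.0, 2 mM MgCl2, 2.5 ug/ml poly(dI-dC); 15 min compound preincubation; discontinuous kinetic read over 2 h at RT.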
WRN helicase inh: blocks human WRN helicase; Q14191; WRN helicase unwinding, fluorescent forked duplex, kinetic; Potency, µM (top dose mostly 114 µM), hits mostly inhibitors; 0.46% of 360,000 active; AID 651768; further: nearly all actives have a fitted effect of over 55% in size
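WRN at 20 nM final preincubated with compound 15 min at room temperature; reaction started with 100 nM fluorophore/quencher forked duplex oligonucleotide and 2 mM ATP final. Unwinding followed kinetically by red fluorescence (ex 525, em 598 nm).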
BLM inh-1: inhibitors of human Bloom syndrome helicase BLM; P54132; recombinant BLM DNA unwinding, fluorescence dequenching; Potency, µM (titrated, usually from 56.1 µM), hits mostly inhibitors; 0.2% of 350,000 active; AID 2528; further: nearly all actives have a fitted effect of over 35% in size
FEN1 inh-1: blocks human flap endonuclease 1; Potency, µM (highest dose often 114 µM), hits mostly inhibitors; P39748; 0.35% of 390,000 active; Recombinant FEN1 flap cleavage, fluorescence, 15 min; further: nearly all actives have a fitted effect of over 65% in size
Target sequence (P39748 whole entry, looked up): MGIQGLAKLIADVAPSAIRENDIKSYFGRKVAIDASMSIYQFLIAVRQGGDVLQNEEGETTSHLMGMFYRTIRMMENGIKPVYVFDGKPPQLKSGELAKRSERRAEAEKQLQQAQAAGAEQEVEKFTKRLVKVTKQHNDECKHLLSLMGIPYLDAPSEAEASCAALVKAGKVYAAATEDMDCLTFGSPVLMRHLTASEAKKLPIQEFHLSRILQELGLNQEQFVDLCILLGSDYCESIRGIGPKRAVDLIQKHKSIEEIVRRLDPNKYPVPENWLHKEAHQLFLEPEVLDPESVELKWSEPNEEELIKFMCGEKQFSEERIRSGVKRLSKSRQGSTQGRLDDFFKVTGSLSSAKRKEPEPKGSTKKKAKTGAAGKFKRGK
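Nuclease activity of 10 nM FEN1 was measured after 15 min of room-temperature exposure to titrated compounds, by adding 50 nM flap substrate and reading plates at 0 and 15 min.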
APE1 inh-1: blocks human APE1 abasic DNA cleavage; P27695; recombinant APE1, TAMRA/BHQ-2 abasic DNA cleavage fluorescence; Potency, µM (highest dose often 65.8 µM), actives largely listed as inhibitors; 0.35% of 350,000 active; further: nearly all actives have a fitted effect of over 55% in size
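Step 1: APE1 (0.75 nM) with compound, 15 min RT. Step 2: add 50 nM fluorophore/quencher THF duplex. Step 3: three fluorescence reads 60 s apart (525/598 nm); read 3 minus read 1 = reaction progress.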
L3MBTL1 inh-1: L3MBTL1 (human) inhibition. 0.66% of 230,000 active. AlphaScreen L3MBTL1–H3K9me1 peptide binding. Potency, µM (top dose mostly 57.1 µM), usual class: inhibitors. Q9Y468; further: nearly all actives have a fitted effect of over 60% in size
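AlphaScreen assay: L3MBTL1 (50 nM final) was preincubated 30 min at room temperature with biotinylated H3(1-15)K9me1 peptide (75 nM final), then 30 min with library compounds; streptavidin donor and nickel chelate acceptor beads (10 ug/mL final) added, 30 min dark.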
APE1 dye cs: counter-screen for APE1 inhibitors: DNA dye displacement | shares compounds with APE1 inh-1 | 7% of 480 active | DNA fluorescent dye displacement counterscreen, fluorescence | Potency, µM (doses to about 28.5 µM), hits mostly inhibitors;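 further: loss of thiazole orange fluorescence as the dye is displaced from duplex DNA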
Endo IV inh: counter-screen for APE1 inhibitors: inhibitors of E. coli endonuclease IV; shares compounds with APE1 inh-1; E. coli Endo IV, fluorogenic AP-site DNA cleavage; Potency, µM (top dose mostly 27.1 µM), actives largely listed as inhibitors; 4% of 560 active; AID 2565
APE1 inh-2: confirmation of inhibitors of human APE1 endonuclease. shares compounds with APE1 inh-1. purified APE1, fluorogenic abasic-site DNA cleavage. Potency, µM (top dose mostly 57.1 µM), actives largely listed as inhibitors. 44% of 750 active; further: nearly all actives have a fitted effect of over 30% in size
APE1 FP: displaces DNA from human APE1 in FP assay; shares compounds with APE1 inh-1; 7% of 480 active; APE1 binding to TAMRA-labelled double-stranded DNA, fluorescence polarization displacement; Potency, µM (titrated, usually from 28.5 µM), usual class: inhibitors; AID 2573
BLM inh-2: BLM (human) helicase inhibition, confirmation | Potency, µM, most hits filed as inhibitors | shares compounds with BLM inh-1 | AID 2585 | 40% of 220 active | BLM DNA unwinding, fluorescence quenching, biochemical;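 further: strand separation dequenches TAMRA so unwinding raises red fluorescence; series mostly up to about 69 µM; nearly all actives have a fitted effect of over 45% in size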
RECQ1 inh-2: RECQ1 helicase inhibition confirmed, round 2; 15% of 1,100 active; recombinant RECQ1 DNA unwinding, red fluorescence; shares compounds with RECQ1 inh-1; Potency, µM (doses to about 119 µM), usual class: inhibitors; AID 504841; further: nearly all actives have a fitted effect of over 50% in size
L3MBTL1 inh-2: blocks human L3MBTL1 methyl-lysine binding. shares compounds with L3MBTL1 inh-1. L3MBTL1 methyl-lysine binding inhibition, biochemical qHTS. Potency, µM, actives largely listed as inhibitors. 91% of 500 active; further: nearly all actives have a fitted effect of over 70% in size
AlphaScreen ctr2: counter-screen for L3MBTL1 inhibitors: AlphaScreen signal interference. shares compounds with L3MBTL1 inh-1. AlphaScreen counterscreen, signal inhibition. Potency, µM (top dose mostly 57.1 µM), usual class: inhibitors. 500 tested, under 10 active
FEN1 inh-2: confirmation of human FEN1 inhibitors; shares compounds with FEN1 inh-1; FEN1 flap cleavage, TAMRA/BHQ2 fluorogenic DNA substrate; Potency, µM, most hits filed as inhibitors; 79% of 880 active; AID 720498; further: nearly all actives have a fitted effect of over 60% in size
A number is an active result; - = inactive; ? = inconclusive; . = no result shown; [ ] = remark or other dose. The call rests on the fitted dose curve; in most records, active means well fitted curve in the direction sought with a large enough effect; inconclusive means small, poorly fitted or top-dose-only effect, or another doubt; inactive means no such curve, though single readings can be large; an effect the other way counts as inactive or inconclusive.

SMILES | RECQ1 inh-1 | WRN helicase inh | BLM inh-1 | FEN1 inh-1 | APE1 inh-1 | L3MBTL1 inh-1 | APE1 dye cs | Endo IV inh | APE1 inh-2 | APE1 FP | RECQ1 inh-2 | L3MBTL1 inh-2 | AlphaScreen ctr2 | FEN1 inh-2 | others
CCN(CC)Cc1c(O)c(Cl)cc2c(C)cc(=O)oc12 | ? | -[11.6 µM] | - | - | 13µM | 22µM | - | - | 28µM | - | 56µM | 15 | - | .
Cc1ccc(NC(=O)CN2C(=O)N/C(=C\c3cccn3-c3cccc(C(=O)O)c3)C2=O)cc1 | ? | 28µM | - | 79µM | 3.5µM | 10µM | - | - | 14µM | 14µM | . | 2.1 | - | 76
COc1ccc(N2CCN(CC(=O)NC(=O)NCc3ccco3)CC2)cc1 | - | - | - | - | - | - | . | . | . | . | . | . | . | .
CSc1nc(NCCOCCO)c2sc3nc(-c4ccco4)c4c(c3c2n1)CCC4 | 25µM | - | 25µM | - | 32µM | 5.6µM | 13µM | - | 13µM | - | ? | 2.7 | - | . | BLM inh-2=?
O=C(O)c1ccc(-n2cccc2/C=C2/NC(=O)N(c3cccc(Cl)c3)C2=O)cc1 | 22µM | ? | - | 40µM | 2.8µM | . | ? | - | 13µM | 11µM | . | . | . | 67
Cc1cccc(NC(=O)CN2C(=O)S/C(=C\c3ccc(-c4cccc(C(=O)O)c4C)o3)C2=O)c1 | - | - | ? | 40µM | ? | . | . | . | 25µM | . | . | . | . | 67
COc1ccccc1Nc1nc(-c2c(C)nc3ncccn23)cs1 | ? | - | - | ? | - | - | . | . | . | . | ? | . | . | .
O=c1c2cc(O)c(O)cc2oc2cc(O)c(C3OC(CO)C(O)C(O)C3O)c(O)c12 (stereo not given) | - | - | - | - | 2.4µM | 3.2µM | - | - | 7.1µM | - | . | . | . | ?
CC(C)C(Cl)=NOC(=O)Nc1ccc(S(N)(=O)=O)cc1 | . | ? | . | - | . | . | . | . | . | . | . | . | . | .
COc1ccc(Cc2nnc(NC(=O)Cc3cccs3)s2)cc1OC | 20µM | ? | ? | - | 28µM | 6.3µM | ? | - | 2µM | - | ? | 11 | - | .
CC(=O)C1CCC2C3CC=C4CC(SC(=N)N)CCC4(C)C3CCC12C (stereo not given) | . | - | . | ? | . | . | . | . | . | . | . | . | . | ?

Compound activity from PubChem.
